Source: PubChem (National Center for Advancing Translational Sciences (NCATS))
Only some compounds are listed: those with a hit (about 18% of all), similar ones and a draw of the others.
IL-1B inflam inh = qHTS for Inhibitors of Inflammasome Signaling: IL-1-beta AlphaLISA Primary Screen. THP-1 LPS/ATP IL-1B secretion, AlphaLISA, 16 h; stronger effect = lower value. activity change, % at 57.5 µM. 4.7% of 360,000 active. AID 743279, 2014; in the data active = activity change below about -50%; inconclusive = mostly about -30% to -49%; note: % is set by controls: 0 for no effect and ±100 for the full control effect
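Secreted IL-1B measured by AlphaLISA bead assay after 16 h compound exposure of THP-1 cells; compounds (final up to 57.5 uM) added 1 h before LPS (250 ng/mL) and ATP (1.25 mM) stimulation; lower signal means less secretion.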
HepG2 viability = qHTS for Inhibitors of TGF-b: Cytotox Counterscreen; HepG2 CAGA-GFP viability, ATP luminescence, 18 h; Potency, µM (series often up to 46.1 µM), without a hit: at the highest dose activity change, negative = cytotoxicity, most hits filed as cytotoxic; 0.76% of 410,000 active; note: potency is the fitted concentration of half-maximal effect
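CellTiter-Glo luminescence gave cytotoxicity after 18 hours at 37 degrees C. The cells were HepG2 CAGA-GFP in 1% FBS DMEM, stimulated with 500 pg/mL TGF-beta after compound addition. %Activity was normalised to no-cell wells (complete cell-killing) and DMSO (no toxicity), and curves were fitted and classified.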
TDP1 cell CPT = qHTS for Inhibitors of human tyrosyl-DNA phosphodiesterase 1 (TDP1): qHTS in cells in presence of CPT. Potency, µM (doses to about 46.2 µM), for inactives: at the top dose activity change, negative = growth inhibition, hits mostly inhibitors. chicken DT40 Tdp1-/-;hTDP1 cells + 20 nM CPT, ATP luminescence, 48 h. 12% of 420,000 active; note: potency is the fitted concentration of half-maximal effect; % is set by controls: 0 for no effect and ±100 for the full control effect; nearly all actives have a fitted effect of over 55% in size
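Cell growth measured by CellTiter-Glo luminescence after a minimum 48 h, 37 C compound exposure with 20 nM CPT in Tdp1-knockout DT40 cells stably expressing hTDP1, seeded 400/well; qHTS titration format.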
DT40 TDP1 no CPT = qHTS for Inhibitors of human tyrosyl-DNA phosphodiesterase 1 (TDP1): qHTS in cells in absence of CPT; DT40 Tdp1-/- hTDP1 cells, no CPT, ATP luminescence, 48 h; Potency, µM (top dose mostly 46.2 µM), inactives show at the top dose activity change, negative = growth inhibition, actives largely listed as inhibitors; 15% of 420,000 active; note: potency is the fitted concentration of half-maximal effect; % is set by controls: 0 for no effect and ±100 for the full control effect; nearly all actives have a fitted effect of over 55% in size
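Readout: luminescence from CellTiter-Glo after 30 min in the dark at RT. Cells: DT40 Tdp1-/- with stable hTDP1, 400/well. Exposure: compounds alone, ≥48 hr, 37 °C.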
TGFb SMAD3 inh = qHTS for Inhibitors of TGF-b | HepG2 CAGA-GFP TGF-b/SMAD3 reporter, GFP fluorescence, 18 h; TGF-beta stimulated, 500 pg/mL final | Potency, µM (highest dose often 46.1 µM), inactives show at the highest dose activity, negative = inhibition, most hits filed as inhibitors | 1.2% of 410,000 active; note: potency is the fitted concentration of half-maximal effect; % is set by controls: 0 for no effect and ±100 for the full control effect; nearly all actives have a fitted effect of over 65% in size
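Inhibition of TGF-beta-driven CAGA-GFP reporter expression in HEPG2 cells is measured by cellular GFP fluorescence after 18 h stimulation with 500 pg/mL recombinant TGF-beta in 1% FBS medium at 37 degrees C.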
TDP1 inh = qHTS Assay for Inhibitors of Tyrosyl-DNA Phosphodiesterase (TDP1) | Tyrosyl-DNA phosphodiesterase 1 (Homo sapiens), Q9NUW8 | 0.28% of 350,000 active | recombinant TDP1, AlphaScreen DNA substrate cleavage | Potency, µM (titrated, usually from 130 µM), without a hit: top-dose activity change, negative = inhibition, actives largely listed as inhibitors; note: potency is the fitted concentration of half-maximal effect; % is set by controls: 0 for no effect and ±100 for the full control effect; nearly all actives have a fitted effect of over 40% in size
Target sequence (Q9NUW8 whole entry, looked up): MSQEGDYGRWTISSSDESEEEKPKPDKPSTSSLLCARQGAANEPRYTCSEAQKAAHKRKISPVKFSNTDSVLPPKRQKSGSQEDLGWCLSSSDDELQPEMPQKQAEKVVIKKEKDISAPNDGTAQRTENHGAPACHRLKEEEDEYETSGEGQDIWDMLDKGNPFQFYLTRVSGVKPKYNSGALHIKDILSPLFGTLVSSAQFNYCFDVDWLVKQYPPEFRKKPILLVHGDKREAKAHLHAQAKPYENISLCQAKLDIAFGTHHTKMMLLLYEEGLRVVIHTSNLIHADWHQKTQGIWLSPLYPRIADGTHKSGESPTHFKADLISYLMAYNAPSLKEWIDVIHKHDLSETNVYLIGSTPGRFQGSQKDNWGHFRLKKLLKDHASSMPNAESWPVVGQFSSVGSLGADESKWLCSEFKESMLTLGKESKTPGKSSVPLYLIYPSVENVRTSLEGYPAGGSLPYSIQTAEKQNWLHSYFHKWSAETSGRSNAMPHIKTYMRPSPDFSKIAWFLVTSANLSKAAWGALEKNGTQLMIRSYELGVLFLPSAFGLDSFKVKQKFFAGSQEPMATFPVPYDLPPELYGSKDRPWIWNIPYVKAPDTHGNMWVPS
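Recombinant human Tdp1 (E. coli-expressed, 1 nM final) preincubated with compounds 15 min at room temperature, then 5'-biotin/3'-phosphotyrosine-FITC DNA substrate (15 nM final) added for 5 min. AlphaScreen beads (10 ug/ml final) added 10 min; cleavage lowers signal.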
* marks the source's active call; other numbers are inactive results; ? = inconclusive; nt = no result shown. Unless noted, calls come from the whole dose curve; as a rule, active = well fitted curve in the direction sought with a large enough effect; inconclusive = small, poorly fitted or top-dose-only effect, or another doubt; inactive = no such curve, though single readings can be large; an effect the other way counts as inactive or inconclusive.

SMILES	IL-1B inflam inh	HepG2 viability	TDP1 cell CPT	DT40 TDP1 no CPT	TGFb SMAD3 inh	TDP1 inh
O=C(COC(=O)c1ncc(Cl)c(Cl)c1Cl)NC1CCCCCC1	-27.5	0.6%	1.0%	-3.1%	0.4%	-1.2%
CN(C)S(=O)(=O)c1ccc(Cl)c(NC(=O)CN2CCc3ccccc3C2)c1	-15.7	-26.4%	18.4µM*	20.6µM*	-0.3%	-0.6%
Clc1ccc(Nc2ncnc3ccc(Br)cc23)cc1	-9.0	-24.3%	10.3µM*	14.6µM*	?	-5.2%
COc1ccccc1NS(=O)(=O)c1cccc(NC(=O)c2nc3nc(C)cc(C)n3n2)c1	-10.6	-6.7%	23.1µM*	13µM*	-40.4%	1.8%
C[C@H]1CN([C@@H](C)CO)C(=O)c2cc(NS(=O)(=O)c3ccc(Cl)cc3)ccc2O[C@@H]1CN(C)CC1CCCCC1	-55.8*	-44.5%	?	?	?	2.1%
CC[N+]1(CC(=O)c2ccc(I)cc2)CCCCC1	nt	2.7%	?	-19.9%	-1.9%	nt
COCCOC(=O)C1=C(C)NC(=O)NC1c1c(F)cccc1Cl (centres undefined)	4.8	3.5%	-0.6%	1.5%	-3.8%	-6.2%
COc1ccccc1N1CCN(C(=O)CSc2nc3ccccc3nc2Cc2ccc(C)cc2)CC1	nt	2.7%	16.4µM*	?	0.0%	0.0%
CCCC(=O)N1CCC1(C)C(=O)Nc1ccc(C)c(C)c1 (centres undefined)	9.3	-8.2%	?	?	-7.1%	nt
NS(=O)(=O)c1ccc(CNc2nc(-c3cccnc3)nc3ccccc23)cc1	?	-10.9%	?	14.6µM*	0.2%	nt
Cc1ccc(C)c(S(=O)(=O)N2CCCCC2CCNC(=O)C(=O)NC2CC2)c1 (centres undefined)	15.9	0.0%	-20.5%	?	11.7%	4.2%
Cc1nc(-c2cccc(NS(=O)(=O)c3ccccc3)c2)cs1	10.6	-18.0%	?	-25.0%	0.0%	2.0%
COCC(CN1CCN(C2=NS(=O)(=O)c3ccccc32)CC1)OC(=O)c1ccccc1 (centres undefined)	-0.9	1.7%	2.6%	-15.6%	-0.3%	nt
O=C(Nc1ccc2ccccc2c1)c1cnccn1	-0.6	-0.1%	-16.8%	-14.1%	-7.9%	9.3%
CCc1nc(SCc2ccc(C(=O)OC)o2)c2c(=O)n(C)c(=O)n(C)c2n1	22.1	2.9%	14.6µM*	9.2µM*	-12.2%	-5.2%
CCOc1ccc(S(=O)(=O)NCc2ccccc2Cl)cc1C(N)=O	-58.4*	-23.2%	?	?	?	1.5%
COc1cccc(Cc2nc3ccccc3nc2SCC(=O)Nc2ccccc2F)c1	nt	6.4%	20.2%	-16.0%	-13.1%	0.0%
Cc1cc(N2CCN(C)CC2)nc2ccc(NC(=O)Nc3ccccc3)cc12	nt	12.6µM*	?	?	?	7.4%
CCOC(=O)c1ccccc1NC(=O)NCc1cccn1Cc1ccc(F)cc1	nt	13.1%	23.1µM*	23.1µM*	-5.9%	2.5%
COc1cccc2cc(C(=O)Nc3ccccc3C)/c(=N/NS(=O)(=O)c3ccccc3)oc12	-1.7	-0.4%	-6.0%	21.4%	12.4%	4.6%
